Compounds without any hit were thinned out: in the full panel of roughly 79,000, 15% have a hit. Calls of active or inactive are those of the source. Cut-off read from the data, not from the text of the source: active = growth inhibition above about 70%; inactive = the rest.
Tests used:
[1] = NCI Yeast Anticancer Drug Screen. Data for the rad50 strain (AID 155);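 note: 0% = growth of vehicle-only cultures of the same strain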; details: S. cerevisiae rad50 strain growth inhibition; at 50.0 µM; active compounds read high
Summary of the method: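 Inhibition values express reduced yeast growth in compound-treated cultures relative to vehicle-treated controls.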

[2] = NCI Yeast Anticancer Drug Screen. Data for the mec2-1 strain (AID 157); details: S. cerevisiae mec2-1 strain, at 50.0 µM, active compounds read high
Summary of the method: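 Test agents were screened against the mec2-1 yeast strain, with defined DNA repair or cell cycle alteration. Growth was scored as inhibition against vehicle-only controls.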

[3] = NCI Yeast Anticancer Drug Screen. Data for the sgs1 mgt1 strain (AID 161);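 note: 0% = growth of cultures given vehicle only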; details: S. cerevisiae sgs1 mgt1 strain, at 50.0 µM, active compounds read high
Summary of the method: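 Genetically altered yeast, compound exposure, growth inhibition relative to vehicle.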

[4] = NCI Yeast Anticancer Drug Screen. Data for the cln2 rad14 strain (AID 165);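 note: 0% = growth equal to vehicle treated cultures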; details: S. cerevisiae cln2 rad14 strain, at 50.0 µM, active compounds read high
Summary of the method: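 Growth of compound-exposed yeast (cln2 rad14 genotype) measured and expressed as inhibition relative to vehicle.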

[5] = NCI Yeast Anticancer Drug Screen. Data for the bub3 strain (AID 167); details: S. cerevisiae bub3 mutant strain, at 50.0 µM, active compounds read high
Summary of the method: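 Steps: expose the mutant yeast strain to compound; grow alongside vehicle-treated cultures; measure growth; express inhibition against the vehicle cultures.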

[6] = NCI Yeast Anticancer Drug Screen. Data for the mlh1 rad18 strain (AID 175); details: S. cerevisiae mlh1 rad18 strain growth inhibition; at 50.0 µM; active compounds read high
Summary of the method: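 In this whole-cell yeast screen, a strain with altered DNA damage repair is challenged with compound, and its growth is measured against matched vehicle-treated controls.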

Measured: growth inhibition

CCOCCOCCOC(C)Oc1ccc(Cl)cc1 (configuration not stated)
inactive: [1] 4.05% | [2] 8.4% | [3] -9.05% | [4] 10.7% | [5] 6.15% | [6] 9.55%

[N-]=[N+]=NC12CC3CC4C5CC(CC41)CC2[C@H]5C3
inactive: [1] 13.1% | [2] -5.35% | [3] -6.1% | [4] -0.55% | [5] -17.1% | [6] -14.4%

CCCCCCCCC1CC(=O)OC1=O (configuration not stated)
inactive: [1] 0.05% | [2] 0.55% | [3] -0.65% | [4] 7.05% | [5] -1.55% | [6] -2.35%

O=C(c1ccc(F)cc1)C1CC1
inactive: [1] 3.7% | [2] -17.8% | [3] 19% | [4] 9.3% | [5] -0.95% | [6] 2.25%

c1ccc(/C2=C(\c3ccccc3)CSSSSC2)cc1
inactive: [1] 68.5% | [2] 48.4% | [3] 45.4% | [4] 43.2% | [5] 62.9%
active: [6] 89%

CC(C)Cn1cnc2c(SCc3ccccn3)nc(N)nc21
inactive: [1] -6.45% | [2] -17.4% | [3] -10.2% | [4] -30.6% | [5] -48.5% | [6] -17.4%

N#Cc1c2c(c(-c3cccs3)n(C3OC(CO)C(O)C(O)C3O)c1=S)CCc1ccccc1-2 (configuration not stated)
inactive: [1] 10.7% | [2] -9.55% | [3] -3.35% | [4] -20.4% | [5] 0.8% | [6] 1.6%

CCOC(=O)N1CCN(Cc2cc(=O)n3cc(C)ccc3n2)CC1
inactive: [1] -14.1% | [2] -15.5% | [3] 11.3% | [4] 16.2% | [5] 5.95% | [6] 2.2%

O=C(O)c1cc(C(=O)O)cc(S(=O)(=O)NCCO)c1
inactive: [1] 3.05% | [2] -10.5% | [3] 2.1% | [4] -30.2% | [5] 3% | [6] 5.1%

CC(=O)NC(Cc1ccccc1)C(=O)NN (configuration not stated)
inactive: [1] 7.15% | [2] -8.3% | [3] -11.2% | [4] -0.35% | [5] -6.55% | [6] -22.3%

NS(=O)(=O)c1ccc(NC(=S)/N=C/c2c(O)c3ccccc3oc2=O)cc1
inactive: [1] 6.2% | [2] -4.45% | [3] 16.3% | [4] -18.9% | [5] -10.4% | [6] 12.6%

CC(=O)CCCC(CC(C)O)[Si](C)(C)C (configuration not stated)
inactive: [1] -43.6% | [2] -19.4% | [3] -1.05% | [4] -14.2% | [5] -8.45% | [6] -23.6%

Cc1cccc2c(C(=O)O)c3cccc(C)c3nc12
inactive: [1] 2.9% | [2] -0.15% | [3] 8.35% | [4] 18.6% | [5] 5.3% | [6] -3.95%

CCOCC(=O)O
inactive: [1] -15.1% | [2] -1.25% | [3] 9.15% | [4] -32.2% | [5] 39.2% | [6] -1.25%

CC1(C)CC[C@]2(C(=O)O)CC[C@]3(C)C(=CC[C@@H]4[C@@]5(C)CC[C@H](OC6OC(CO)C(O)C(O)C6OC6OC(CO)C(O)C(O)C6O)C(C)(C)[C@@H]5CC[C@]43C)[C@@H]2C1 (some centres not stated)
active: [1] 86.8% | [2] 86.7% | [3] 87.1% | [4] 86.2% | [5] 84.3% | [6] 83.5%

CCCCOS(=O)OCCCC
inactive: [1] 22.7% | [2] 29.5% | [3] -6.1% | [4] 13.2% | [5] 0.15% | [6] -14.8%

CCOC(=O)[C@H]1C(CC)=NOC1C (some centres not stated)
inactive: [1] 9.95% | [2] 13.2% | [3] 2.9% | [4] -27.5% | [5] 4.25% | [6] 2.4%

CSc1nc(NC2OCC(O)C(O)C2O)cc(=O)n1C (configuration not stated)
inactive: [1] 7.25% | [2] -0.45% | [3] 7.4% | [4] -4.9% | [5] -26.9% | [6] -2.95%

NC(=O)c1csc(C2OC(CO)CC2O)n1 (configuration not stated)
inactive: [1] 4.55% | [2] -2.95% | [3] -2.45% | [4] -6% | [5] 0.2% | [6] -2.1%

C(=N/Nc1ccccn1)/NN/C=N/Nc1ccccn1
inactive: [1] -7.6% | [2] 6.25% | [3] -3.8% | [4] 7.1% | [5] -2.45% | [6] -4.9%

O=C(Oc1ccccc1)N1CCCSC1=S
inactive: [1] 19.4% | [2] -14.3% | [3] 5.35% | [4] 31.4% | [5] 16.2% | [6] 51.2%

CN(C)c1ncnc2c1ccn2CC(O)CO (configuration not stated)
inactive: [1] -2.7% | [2] -11.1% | [3] -8.55% | [4] -54.5% | [5] 3.1% | [6] -2.85%

Cc1ccc(N2CCN(c3ccc([N+](=O)[O-])cc3)CC2)cc1Cl
inactive: [1] -6.15% | [2] 7.15% | [3] 2.85% | [4] -12.4% | [5] 0.15% | [6] -28.3%

ClC1(Cl)C2CCOC21n1cnc2ccccc21 (configuration not stated)
inactive: [1] 11.8% | [2] -5.1% | [3] -8.3% | [4] 4.95% | [5] 8.25% | [6] -11.2%

O=C(c1ccccc1)C1CC2C=CC1C2 (configuration not stated)
inactive: [1] 4.3% | [2] -8.25% | [3] 2.4% | [4] 36.9% | [5] -0.7% | [6] 17.2%

Cc1ccc(S(=O)(=O)NNc2nc(N3CCCCC3)nc(N3CCCCC3)n2)cc1
inactive: [1] -1.25% | [2] -2.4% | [3] 8.2% | [4] -17.9% | [5] -4.85% | [6] 19.6%

CCOc1ccc(-c2nc(-c3oc4ccccc4c(=O)c3OC(C)=O)cs2)cc1
inactive: [1] -5.25% | [2] 1% | [3] 1.85% | [4] -2.85% | [5] -5.9% | [6] 9.4%

CCOC(=O)C(Cc1ccc([N+](=O)[O-])cc1)NC(=O)CC1c2ccccc2-c2ccccc21 (configuration not stated)
inactive: [1] -10.1% | [2] 1.05% | [3] 3.4% | [4] -35% | [5] -9.9% | [6] -8.95%

COc1n[n+]([O-])c(OC)cc1[N+](=O)[O-]
active: [6] 76.7%
inactive: [1] 51.7% | [2] 33.6% | [3] 33.9% | [4] 15% | [5] 17.6%

CCCCC1=C(C)C/C(=N/Nc2ccc([N+](=O)[O-])cc2[N+](=O)[O-])C(C)C1CCCC (configuration not stated)
inactive: [1] 3.7% | [2] 2.8% | [3] -13.6% | [4] 8.15% | [5] 3.3% | [6] 21.9%

Cc1ccc2c(c1)C(=Nc1ccc(Cl)cc1)C(=O)N2
inactive: [1] -1.6% | [2] 1.7% | [3] 1.75% | [4] -0.55% | [5] 18.9% | [6] 13.1%

Cc1ccc(S(=O)(=O)N/N=C(/c2ccccc2)c2ccsc2C)cc1
inactive: [1] 6.7% | [2] 37.3% | [3] 37% | [4] 24.2% | [5] 41.3% | [6] 53.4%

COC(C)CC(=O)O (configuration not stated)
inactive: [1] -25.8% | [2] -28.2% | [3] -37.2% | [4] -24.5% | [5] -13.2% | [6] -4.9%

Nc1nc(N)c(CCCCc2ccc([N+](=O)[O-])cc2)c(N)n1
inactive: [1] -1.05% | [2] 21.1% | [3] 24.1% | [4] -9.95% | [5] -1.4% | [6] -21.3%

CCCCn1cnc2c(N)ncnc21
inactive: [1] -0.05% | [2] -7.75% | [3] -5.45% | [4] -18.1% | [5] 1.45% | [6] -15.5%

Cc1n[nH]c(=S)[nH]c1=S
inactive: [1] -14.3% | [2] -5.1% | [3] 9.4% | [4] -42.1% | [5] -23.2% | [6] 14.4%

O=[N+]([O-])c1cccc(C(O)(C(F)(F)F)C(F)(F)F)c1
inactive: [1] -19.1% | [2] 6.2% | [3] 1.7% | [4] 24.1% | [5] 42.7% | [6] 14%

O/N=C1\CCCC\C1=N/O.O/N=C1\CCCC\C1=N/O.[Pt]
inactive: [1] 34.8% | [2] -0.8% | [3] 8.05% | [4] 19.3% | [5] -1.75% | [6] 8.05%

CSC(C(O)C(O)C(O)C(O)CO)n1cnc2c(=S)nc[nH]c21 (configuration not stated)
inactive: [1] 1.1% | [2] 5.7% | [3] 5.75% | [4] 19.6% | [5] 11.3% | [6] 9%

CN(C)c1nc(-c2ccccc2)c(Cc2ccccc2)c(=O)o1
inactive: [1] -1.9% | [2] -4.15% | [3] 20.5% | [4] -4.25% | [5] 7.25% | [6] 7.8%

Cc1cc(Cl)ccc1N=NC(=O)NNc1ccc(Cl)cc1C
inactive: [1] 35.2% | [2] -15.2% | [3] -7.05% | [4] -21.9% | [5] -7.2% | [6] -19.5%

COC(=O)C1(Cc2ccccc2)Cc2ccccc2C1
inactive: [1] 24.7% | [2] 36.1% | [3] 36.4% | [4] 20.2% | [5] 55.4% | [6] 12.2%

Source: PubChem BioAssay (NCI)
